EWS-Fli block = blocks EWS/Fli oncoprotein-driven transcription; AID 651661; inhibition, % at 12.6 µM; actives 0.67% (n = 350,000); A673 NR0B1-luciferase reporter, viability-normalised;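 active means mean inhibition of at least 50% after viability correction, with every replicate also passing that limit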;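 further: firefly luciferase signal divided by Alamar Blue viability fluorescence both relative to DMSO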
ABHD5-PLIN5 inh = inhibitors of human ABHD5-perilipin-5 interaction; Q00G26+Q8WTS1; Split G. princeps luciferase complementation, luminescence, 4 h; inhibition, % at 4 µM; actives 0.78% (n = 360,000); AID 602281;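 active means inhibition above the mean inhibition across every tested compound plus 3 SD, cut at about 22% in these data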;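 further: 0% = DMSO only wells and the 100% control is not disclosed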
Target sequence (Q00G26 whole entry, looked up): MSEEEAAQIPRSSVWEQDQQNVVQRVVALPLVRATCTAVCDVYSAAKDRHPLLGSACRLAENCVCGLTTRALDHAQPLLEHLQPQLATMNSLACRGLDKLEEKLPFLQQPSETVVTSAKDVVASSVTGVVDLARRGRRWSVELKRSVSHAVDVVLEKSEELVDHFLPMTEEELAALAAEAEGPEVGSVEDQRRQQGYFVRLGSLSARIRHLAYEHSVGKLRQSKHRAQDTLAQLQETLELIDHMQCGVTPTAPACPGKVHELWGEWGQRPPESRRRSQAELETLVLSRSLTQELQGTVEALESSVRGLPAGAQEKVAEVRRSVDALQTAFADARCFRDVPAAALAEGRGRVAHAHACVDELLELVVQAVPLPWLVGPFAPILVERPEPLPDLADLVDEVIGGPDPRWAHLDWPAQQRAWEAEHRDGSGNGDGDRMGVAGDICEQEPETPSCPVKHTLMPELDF
Target sequence (Q8WTS1 whole entry, looked up): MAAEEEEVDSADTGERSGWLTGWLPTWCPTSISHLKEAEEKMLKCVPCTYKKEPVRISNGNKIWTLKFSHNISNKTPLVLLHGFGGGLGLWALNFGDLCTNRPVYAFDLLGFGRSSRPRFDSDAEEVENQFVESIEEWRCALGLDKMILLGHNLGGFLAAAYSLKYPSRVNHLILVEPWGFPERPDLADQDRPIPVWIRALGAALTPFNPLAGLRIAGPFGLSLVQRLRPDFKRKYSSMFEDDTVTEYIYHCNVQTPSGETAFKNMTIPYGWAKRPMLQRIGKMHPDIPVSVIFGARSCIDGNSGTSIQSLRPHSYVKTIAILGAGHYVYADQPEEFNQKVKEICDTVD
PAX8 inh HTS = lowers PAX8-driven luciferase in RMG-I cells; RMG-I TPO-luciferase reporter, SteadyGlo, 24 h; inhibition, % at 12.6 µM; actives 1.2% (n = 360,000); AID 652154;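 active means mean replicate inhibition at least 60% with every replicate also reaching 60%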;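 further: luciferase light reporting Pax8 driven TPO promoter activity; plate controls were median of neutral control wells for no effect and mitoxantrone controls for full effect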
TRPM1 prom inh = reduces MITF-dependent TRPM1 promoter luciferase signal; SK-MEL-5 TRPM1 promoter luciferase, 24 h; inhibition, % at 12.5 µM; actives 0.83% (n = 330,000);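 active means mean inhibition across replicates of 60% or more, whatever share of single replicates reaches that level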
Peg3 prom inh = reduces Peg3 promoter-driven luciferase expression in HeLa | HeLa PEG-Prom luciferase reporter, luminescence, overnight | inhibition, % at 20 µM | actives 1.7% (n = 360,000) | AID 588405;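 active means inhibition of at least 50% at 20 µM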
Shn3 3UTR inh = Schnurri-3 reporter inhibition in Clone20 osteoblasts. Clone20 osteoblast Shn3 3'UTR firefly luciferase, 24 h. inhibition, % at 12.5 µM. actives 0.52% (n = 360,000). AID 588674;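 active means mean inhibition of at least 75% with every replicate also reaching 75%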;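 further: 0% = median of neutral control wells and 100% = pilot-screen positive control compound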
Active calls of the source: *; . = not tested or not shown. In the library only some 3% were active in any assay of this set; here they are far more common.

SMILES	EWS-Fli block	ABHD5-PLIN5 inh	PAX8 inh HTS	TRPM1 prom inh	Peg3 prom inh	Shn3 3UTR inh
C[C@@H]1CCCCO[C@H](CN(C)Cc2ccc(C(F)(F)F)cc2)[C@H](C)CN([C@@H](C)CO)C(=O)c2cc(NC(=O)Nc3ccccc3)ccc2O1	23	.	75*	.	.	.
O=C(CC1(O)C(=O)Nc2ccc(Br)cc21)c1ccccc1 (stereo not given)	24	-9	17	.	-6	-11
COc1ccc(NC(=O)C(c2ccncc2)n2c(=O)c(-c3ccco3)nc3ccccc32)cc1 (stereo not given)	-6	12	-4	.	.	.
COc1cc(OC)cc(C(=O)NCC(=O)OCC(=O)c2cc(C)n(Cc3ccco3)c2C)c1	2	4	92*	15	-1	-81
Cc1ccc(-c2c[n+](Cc3ccc(Cl)c(Cl)c3)c3n2CCC3)cc1	.	16	80*	72*	20	57
COc1ccccc1S(=O)(=O)N1CC[C@@H]2[C@H](CO)Nc3ccc(-c4ccccc4)cc3[C@@H]21	-25	.	58	.	.	.
COc1ccc(S(=O)(=O)Nc2ccc3c(c2)CC(=O)N([C@H](C)CO)C[C@@H](C)[C@@H](CN(C)Cc2ccc(C(F)(F)F)cc2)O3)cc1	4	.	-8	.	.	.
COc1ccc(/C=N/NC(=O)c2cc3c(OC)ccc(OC)c3[nH]2)cc1O	36	-3	50	9	-3	40
CN(C)c1ccc(/C=C/c2nc3ccccc3c(=O)[nH]2)cc1	79*	3	-50	52	21	60
CN1C(=O)c2cc(NS(=O)(=O)c3ccccc3Cl)ccc2OC[C@H]2O[C@H](CC(=O)O)CC[C@H]21	-2	.	-4	.	.	.
C[C@@H]1CN([C@H](C)CO)S(=O)(=O)c2ccc(C#CCN(C)C)cc2O[C@@H]1CN(C)C(=O)C1CC1	-18	.	.	.	.	.
COc1cc(/C=C/C2=NNC(=O)CC2)cc(OC)c1OC	5	-3	14	47	61*	4
NC(=O)c1ccc(-c2ccc(Br)cc2)o1	.	12	-88	-10	-73	-27
O=C(C[C@@H]1CC[C@@H]2[C@H](COC[C@@H](O)CN2C(=O)Nc2ccc(Cl)c(Cl)c2)O1)NCc1ccc(Cl)cc1	0	.	96*	.	.	.
Cc1noc(C)c1S(=O)(=O)Nc1ccc2c(c1)C(=O)N([C@@H](C)CO)C[C@H](C)[C@@H](CN(C)Cc1ccc(C(F)(F)F)cc1)OCCCC[C@@H](C)O2	.	.	72*	.	.	.
Cc1nc2c(nc1C)C(=O)c1ccccc1C2=O	21	-14	6	105*	8	24
O=c1c2ccccc2nc2c3ccccc3c(NCCN3CCOCC3)nn12	.	.	21	.	.	.
O=S(=O)(CCSc1nc2ccccc2s1)c1nc2ccccc2s1	.	9	104*	39	58*	-5
Cc1ccc(S(=O)(=O)N(C)C[C@@H]2OCCCC[C@H](C)Oc3ccc(NS(=O)(=O)c4ccccc4)cc3C(=O)N([C@H](C)CO)C[C@H]2C)cc1	-9	.	72*	.	.	.
C[C@@H]1CCCCO[C@H](CN(C)C(=O)Nc2ccc3c(c2)OCO3)[C@@H](C)CN([C@@H](C)CO)C(=O)c2cc(NS(=O)(=O)c3cccs3)ccc2O1	-9	.	-12	.	.	.
COc1ccc2nc(C)cc(NCc3cccc(C(F)(F)F)c3)c2c1	22	5	22	69*	12	71
CCC(=O)c1ccc(OCc2cn(CC(=O)c3ccc(O)cc3)nn2)cc1	-4	14	-17	-3	-24	4
O=C1CC(=O)OC(c2ccc([N+](=O)[O-])cc2)O1	.	9	.	.	103*	98*
O=C(C[C@H]1CC[C@H](NS(=O)(=O)c2ccc(F)cc2)[C@@H](CO)O1)NCc1ccncn1	-24	.	-7	.	.	.
C[C@@H]1CN([C@H](C)CO)S(=O)(=O)c2ccc(C#Cc3ccc(F)cc3)cc2O[C@H]1CN(C)C(=O)CN(C)C	73*	.	.	.	.	.
CCN1[C@@H]2c3ccc(-c4ccccc4)c(=O)n3C[C@H]1[C@H](CO)[C@H]2C(=O)NC1CCC1	-1	.	-6	.	.	.
CCOc1ccc(Nc2cc(C)nc(-n3nc(C)cc3C)n2)cc1	.	8	68*	42	27	25
CN(C)CC(=O)Nc1ccc2c(c1)[C@@H]1C[C@@H](CC(=O)NC3CCCC3)O[C@H](CO)[C@@H]1O2	-10	.	0	.	.	.
Cc1ccc(S(=O)(=O)N(C)C[C@H]2Oc3ccc(NS(=O)(=O)c4ccc(F)cc4)cc3CC(=O)N([C@H](C)CO)C[C@@H]2C)cc1	2	.	-5	.	.	.

Assay outcomes from PubChem BioAssay.
